Measurements taken from PubChem BioAssay (NCI).
This is part of a sample that, as a whole, favours compounds with a hit. Of some 79,000 tested, about 15% had one in any assay. Values without a mark were called inactive. Active and inactive are the calls of the source. Cut-off read from the data, not from the text of the source: active = growth inhibition above about 70%; inactive = the rest.

Experiments:
[1] = NCI Yeast Anticancer Drug Screen. Data for the rad50 strain (AID 155);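 note: 0% = growth of vehicle-only cultures of the same strain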; conditions: S. cerevisiae rad50 strain growth inhibition; at 50.0 µM; stronger effect = higher value
How it was run: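 Cells are treated with compound, grown, and their growth is then scored against vehicle-only cultures of the same repair-deficient yeast strain.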

[2] = NCI Yeast Anticancer Drug Screen. Data for the mec2-1 strain (AID 157); conditions: S. cerevisiae mec2-1 strain, at 50.0 µM, stronger effect = higher value
How it was run: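 mec2-1 yeast strain, carrying an alteration in DNA damage repair or cell cycle control, was exposed to compounds; growth inhibition was measured relative to vehicle-treated controls.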

[3] = NCI Yeast Anticancer Drug Screen. Data for the sgs1 mgt1 strain (AID 161);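 note: 0% = growth of cultures given vehicle only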; conditions: S. cerevisiae sgs1 mgt1 strain, at 50.0 µM, stronger effect = higher value
How it was run: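 Yeast cells carrying a defined DNA-repair defect were exposed to test compounds. Growth inhibition was measured relative to vehicle-treated controls.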

[4] = NCI Yeast Anticancer Drug Screen. Data for the cln2 rad14 strain (AID 165);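 note: 0% = growth equal to vehicle treated cultures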; conditions: S. cerevisiae cln2 rad14 strain, at 50.0 µM, stronger effect = higher value
How it was run: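 Yeast carrying cln2 and rad14 alterations (cell cycle control and DNA damage repair) were exposed to compounds. Growth inhibition was measured against vehicle-treated controls.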

[5] = NCI Yeast Anticancer Drug Screen. Data for the bub3 strain (AID 167); conditions: S. cerevisiae bub3 mutant strain, at 50.0 µM, stronger effect = higher value
How it was run: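 Part of a panel of yeast mutants defective in DNA damage repair or cell cycle regulation. Each strain is grown with compound, and inhibition is calculated relative to solvent-treated cultures.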

[6] = NCI Yeast Anticancer Drug Screen. Data for the mlh1 rad18 strain (AID 175); conditions: S. cerevisiae mlh1 rad18 strain growth inhibition; at 50.0 µM; stronger effect = higher value
How it was run: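 Growth inhibition of the yeast strain was measured after compound exposure and expressed relative to vehicle-treated controls. The strain carries defined defects in DNA damage repair.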

Row | SMILES | growth inhibition [1] | growth inhibition [2] | growth inhibition [3] | growth inhibition [4] | growth inhibition [5] | growth inhibition [6]
1 | COC(=O)c1ccc(C)[n+](C2OC(COC(=O)c3ccccc3)C(OC(=O)c3ccccc3)C2OC(=O)c2ccccc2)c1 (stereo not given) | 5.2% | 3.45% | 8% | -25.6% | -14.2% | 29.1%
2 | O=c1[nH]c2cc(Cl)ccc2nc1/C=C(\O)c1cccc(O)c1 | -3.45% | -5.05% | -8.45% | -4.35% | -4.45% | 10.2%
3 | CCOC(=O)c1ccccc1OC(=O)Oc1ccccc1C(=O)OCC | 17.9% | 10.2% | -5.25% | -23.1% | -5.55% | 33.9%
4 | COc1ccc(/C=C\c2cccc(Cl)c2)cc1 | 21.6% | -25.1% | 3.3% | -8.95% | -13.3% | 6.4%
5 | COCC1OC(OC2(COC)OC(COC)C(OC)C2OC)C(OC)C(OC)C1OC (stereo not given) | 22.1% | -4.15% | -9.2% | -34.2% | -18.1% | 5.6%
6 | COc1cc([C@@H]2c3cc4c(cc3[C@@H](Nc3ccc(NC(=O)c5cc(NC(=O)c6cc([N+](=O)[O-])cn6C)cn5C)cc3)[C@H]3COC(=O)[C@H]23)OCO4)cc(OC)c1O | 34% | 31.6% | 34% | 9.2% | 16.4% | 6.45%
7 | COc1cc(NC(C)=O)c2[nH]c3c(C)cc(NC(C)=O)c(C)c3c2c1 | -25.6% | -55.1% | -67.2% | -34.5% | -27.6% | -56.7%
8 | Clc1ccc2c(N3CCC(CCC4CCN(c5ncnc6cc(Cl)ccc56)CC4)CC3)ncnc2c1 | -17.9% | -21.6% | -7.4% | -39.4% | -14.6% | -14.2%
9 | CCCCOC(=O)C(C)OC(=O)Nc1ccccc1 (stereo not given) | 5.85% | 23.4% | 16.1% | -52.6% | 18.6% | 12%
10 | NC(Cc1ccccc1)C(=O)Nc1cccnc1 (stereo not given) | -17.4% | 15.2% | 7.75% | -44.6% | 15.8% | -5.75%
11 | COC(=O)C(c1ccccc1)S(=O)(=O)c1ccccc1 (stereo not given) | -2.75% | -13.3% | 3.6% | -2.75% | -21.4% | -5.5%
12 | O=C(c1nc2ccc(Cl)cc2[nH]c1=O)C(O)c1ccc2c(c1)OCO2 (stereo not given) | -10.9% | -10.2% | -3.85% | 21.1% | -13.2% | 5.2%
13 | CC(=O)c1cc(Cl)ccc1Cl | 23.9% | -6.2% | -0.8% | 33% | -3.05% | 26.1%
14 | CCCCCCCCn1nnnc1C(F)(F)F | -3.1% | 8.45% | 6.75% | -15.1% | 1.45% | -0.45%
15 | COC(=O)C1(C)CCCC2(C)C3CC4OC4(C(C)C)CC3(O)CCC12 (stereo not given) | -4.5% | 6.85% | 4% | -8.4% | -12.1% | 42.1%
16 | Cc1cccc(C)c1NC(=S)N1CCC(CCCC2CCN(C(=S)Nc3c(C)cccc3C)CC2)CC1 | -12.8% | -18.6% | -1.65% | 15.7% | 4.8% | 12.2%
17 | COc1cccc(/C=C2/C(=O)N(c3ccc([N+](=O)[O-])cc3)N=C2C)c1 | 34.5% | 5.1% | 37.9% | 11.9% | 14.3% | 43.9%
18 | Nc1nc(N)c2c(n1)NCN(OCOc1ccc(Cl)cc1)C2 | -5.05% | -6% | -4.7% | -21.8% | 7.75% | 1.55%
19 | Cc1c(COC(=O)NC(C)C)c(COC(=O)NC(C)C)c(-c2ccccc2)n1-c1ccccc1 | -16% | -1.95% | 13.8% | -8.1% | -14.1% | 64.2%
20 | COc1ccc2ccccc2c1C1OC(=O)c2ccccc21 (stereo not given) | 37.8% | 24.6% | 51.7% | 33.4% | 25.2% | 52.5%

Row | SMILES | growth inhibition [1] | growth inhibition [2] | growth inhibition [3] | growth inhibition [4] | growth inhibition [5] | growth inhibition [6]
21 | COC(=O)C(=O)c1c(C2CC2)[nH]c2[nH]n(-c3ccccc3)c(=O)c2c1=O | 11% | 20.1% | 12.4% | -9.2% | -1.1% | 3.6%
22 | C=CCOC(=O)C(O)C=C (stereo not given) | 7.9% | -12.3% | 2.3% | 16.4% | -1.6% | 11.6%
23 | O=[N+]([O-])c1ccc(OC(=S)Oc2ccc([N+](=O)[O-])cc2)cc1 | 3.45% | -16.7% | 2.9% | -4.4% | -0.05% | 1.8%
24 | COCn1ccnc1C(=O)c1ccccc1 | -11.4% | -13.8% | -9.65% | -27.1% | -7.25% | -5.15%
25 | CCN(CC)C(=O)CS(=O)(=O)c1ccc(N)cc1 | 3.55% | -8.5% | 2% | 23.9% | 7.35% | 14.7%
26 | CCO/C=C1/N=C(c2cc([N+](=O)[O-])cc([N+](=O)[O-])c2C)OC1=O | 10.6% | 6.85% | -6.45% | -58.2% | -35% | 15.1%
27 | C(=C1/NC(c2ccccc2)=Nc2ccccc21)/c1ccccc1 | 24.3% | -0.5% | 10.9% | 37.6% | 4.85% | 29.8%
28 | CCCc1oc(C)cc1CC | 0.45% | -22.4% | 0.2% | -1.95% | -15.9% | -10.2%
29 | COc1cc2c(c(OC)c1OC)-c1ccc(OC)c(=O)cc1C(NC(=O)CCCCCNc1ccc(N=[N+]=[N-])cc1[N+](=O)[O-])CC2 (stereo not given) | 88.5% (active) | 84.4% (active) | 45% | 36% | 12.8% | 84.3% (active)
30 | Cn1c(=S)sc2ccc(S(=O)(=O)C(F)F)cc21 | 23.7% | 20.9% | 4.7% | 12.8% | 22.6% | 25.1%
31 | CC(=O)/C(=C/n1ccc(=O)[nH]c1=S)C(=O)Nc1ccccc1 | -23.1% | -20.5% | -18.6% | 11.2% | -12.7% | -22.1%
32 | CCc1cc2c(cc1C(=O)CCN1CCCC1)C(C)(C)CCC2(C)C | 99.5% (active) | 99.7% (active) | 98.5% (active) | 99.5% (active) | 99.5% (active) | 99.8% (active)
33 | O=C(Nc1ccc(Cl)cc1Cl)C1C(=O)C(=O)N(c2ccc(Cl)cc2Cl)C1=O (stereo not given) | 10.8% | -10.1% | -1.35% | 26% | 0.8% | 14.4%
34 | CCOC(=O)/C(C#N)=C(O)/C(=C\c1ccc(Br)cc1)NC(=O)c1ccccc1 | -29.9% | -12.9% | -24.2% | 13.2% | -4.25% | -15.1%
35 | CC(=O)c1ccco1 | 17.8% | 16.4% | -5.15% | -43% | 1.25% | 13.1%
36 | Cc1ccc(S(=O)(=O)NC(C)C(=O)O)cc1 (stereo not given) | -1.5% | -6.65% | 4.9% | 3.2% | -7.65% | 4.6%
37 | O=C(O)CNC(=O)CNC(=O)c1ccc2ccccc2n1 | 2.7% | -4.05% | 11.1% | 10.7% | -14.3% | 15.9%
38 | CCOc1ccc(N2CC(=O)N3CCCC(c4ccccc4)N3C(=O)C2)cc1 (stereo not given) | -23.7% | -10.9% | 13.4% | 4.9% | 12.1% | 8.55%
39 | COc1ccc(S(=O)(=O)O)cc1N | -21.2% | -15.9% | -13.5% | -5.15% | -11.9% | -3.95%
40 | O=C(CSc1nc2ccccc2c2ccccc12)c1ccccc1 | 9.25% | -42.5% | -4.4% | -52% | -42.8% | 12.8%
